This is part of a sample that, as a whole, favours compounds with a hit. Of some 79,000 tested, about 15% had one in any assay. Unmarked numbers belong to inactive results. Calls of active or inactive are those of the source. No stated cut-off is given here; in the data, active means growth inhibition above about 70%; inactive means the rest.
What was measured:
[1] = NCI Yeast Anticancer Drug Screen. Data for the rad50 strain (AID 155);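 further: 0% = growth of vehicle-only cultures of the same strain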; details: S. cerevisiae rad50 strain growth inhibition; at 50.0 µM; active compounds read high
Outline: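 Relative growth inhibition (compound vs vehicle) was measured in yeast with a defined repair-gene alteration.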

[2] = NCI Yeast Anticancer Drug Screen. Data for the mec2-1 strain (AID 157); details: S. cerevisiae mec2-1 strain, at 50.0 µM, active compounds read high
Outline: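 Mutant yeast (mec2-1) grown with compound; growth inhibition relative to vehicle control reported.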

[3] = NCI Yeast Anticancer Drug Screen. Data for the sgs1 mgt1 strain (AID 161);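 further: 0% = growth of cultures given vehicle only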; details: S. cerevisiae sgs1 mgt1 strain, at 50.0 µM, active compounds read high
Outline: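 Yeast cells carrying a defined DNA-repair defect were exposed to test compounds. Growth inhibition was measured relative to vehicle-treated controls.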

[4] = NCI Yeast Anticancer Drug Screen. Data for the cln2 rad14 strain (AID 165);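 further: 0% = growth equal to vehicle treated cultures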; details: S. cerevisiae cln2 rad14 strain, at 50.0 µM, active compounds read high
Outline: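 Readout is yeast growth inhibition versus vehicle-treated controls, using a strain with cln2 and rad14 alterations exposed to compound.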

[5] = NCI Yeast Anticancer Drug Screen. Data for the bub3 strain (AID 167); details: S. cerevisiae bub3 mutant strain, at 50.0 µM, active compounds read high
Outline: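 Screening used yeast with an engineered genetic alteration affecting cell cycle control. Compound-exposed cultures were compared with vehicle cultures, and reduced growth was taken as inhibition.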

[6] = NCI Yeast Anticancer Drug Screen. Data for the mlh1 rad18 strain (AID 175); details: S. cerevisiae mlh1 rad18 strain growth inhibition; at 50.0 µM; active compounds read high
Outline: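 Genetically defined yeast (DNA repair-deficient) exposed to compounds; growth inhibition determined relative to vehicle.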

SMILES | growth inhibition [1] [%] | growth inhibition [2] [%] | growth inhibition [3] | growth inhibition [4] [%] | growth inhibition [5] [%] | growth inhibition [6] [%]
Cc1ccc(Nc2nc(C)c(C(=O)C/C(=N/NC(N)=S)C(=O)Nc3cc(Cl)cc(Cl)c3)s2)cc1 | -13.3 | -13.1 | 15.6% | 22.1 | -13.4 | -27.8
O=C1/C(=C/c2ccc3c(c2)OCO3)SC2C=Nc3ccccc3N12 (configuration not stated) | -14 | -20.3 | 1.2% | -7.45 | 2.5 | -8.65
CC(C)OC(CCCl)c1ccccc1 (configuration not stated) | -6.4 | -45.5 | -4.85% | 5.6 | -23.7 | 3.1
C/C=C(/C=O)[C@@H]1CC2c3c(c4ccccc4n3[C@@H](O)C1)CCN2C (some centres not stated) | -5.45 | -17.6 | -4.4% | -1.1 | -33.2 | -16.6
O=S(=O)(CS(=O)(=O)N1CCCCC1)N1CCCCC1 | -3.8 | -5.4 | -3.4% | -9.7 | 6.7 | 0.95
CC(C)OC(=O)CC1CCCCC1 | -4 | -4.4 | -14.1% | 2.95 | 3.9 | 3.15
O=[N+]([O-])c1ccc2oc(=Nc3ccccc3)c(Nc3ccccc3)nc2c1 | -21.4 | 11.4 | -18.6% | 15.9 | 6.75 | 6.25
CCC(C)OC(=O)C1C(=O)CC(c2ccccc2)C1c1ccccc1 (configuration not stated) | -2.2 | -8.4 | -4.8% | -1.45 | 3.4 | -6.35
O=Cc1ccc(OCc2cccc([N+](=O)[O-])c2)cc1 | 6.6 | 27.1 | 26.4% | -2.6 | 31.4 | 47
O=S1(=O)C(Cl)=C(O)c2ccccc21 | 13.4 | 6.5 | -2.05% | -22.6 | -7.7 | 11.4
N#Cc1ccc(CCc2ccc(Cl)cc2)cc1 | -6.85 | -17.2 | -6.9% | -41.1 | 1.3 | -9.8
Cc1cc(S(=O)(=O)Nc2n[nH]c(Nc3ccccc3)n2)c(SCC(=O)O)cc1Cl | 11.3 | 52.8 | 51.2% | -0.25 | -4.2 | 23.1
CC(C)NCCN | 17.4 | 0.3 | 18.8% | 11.3 | 12.7 | 23.4
CC(C)CC(NC(=O)C(CS)NC(=O)CN1C(=O)CCC1=O)C(N)=O (configuration not stated) | 15.1 | -2.5 | 4.65% | -17.1 | 13.3 | 19.8
N#CC(C#N)=NNc1ccc2cn[nH]c2c1 | -11.1 | 28.2 | 2.7% | -21.1 | -39.5 | -1.95
CCOC(=O)/C=C(\Nc1ccc(C(c2ccccc2)(c2ccccc2)c2ccccc2)cc1)C(=O)OCC | 38.2 | 9.9 | 32% | 20.2 | -7.3 | 27.1
CCCCC#CCN(CCCC)CCCC | -19.6 | 1 | -2.55% | 13.3 | 11.3 | -29
CC1(CO)CCCC2(C)C3=CC(=O)CCC3CCC12 (configuration not stated) | -6.7 | -1.9 | -12.8% | -0.35 | -8.95 | -3.15
C=Cc1ccc(C)[n+](C[Si](C)(C)O[Si](C)(C)C[n+]2cc(C=C)ccc2C)c1 | -18.9 | -11.1 | -26.1% | -4.2 | -10.8 | 9
NC(=O)c1cccc2c1OCO2 | -8.75 | 9.7 | -7.35% | -10.6 | -0.6 | -5.25
Nc1ccc(Cl)cc1C(=O)Oc1ccccn1 | 6.9 | -0.65 | -6.25% | -0.4 | -5.5 | -0.7

SMILES | growth inhibition [1] [%] | growth inhibition [2] [%] | growth inhibition [3] | growth inhibition [4] [%] | growth inhibition [5] [%] | growth inhibition [6] [%]
C1CSCCSCCCSC2CCCCC2SC1 (configuration not stated) | 22.1 | -0.3 | -8.35% | 17.4 | 5 | 2.15
O=C(/C=C/c1ccc(OCC(=O)N2CCN(c3ccccc3)CC2)cc1)c1ccc(Cl)cc1 | 13.6 | 13.9 | -5.8% | 0.55 | 2.7 | -4.45
CCCCSCC(NC(=O)/C=C/c1c(C)[nH]c(=O)[nH]c1=O)C(=O)OC (configuration not stated) | 16.1 | 20.2 | 31.2% | 22.4 | 7.7 | 28.6
O=C(O)C1=C/C(=C\C=[N+]2c3cc(O)c(OC4OC(CO)C(O)C(O)C4O)cc3CC2C(=O)[O-])CC(C(=O)O)N1 (configuration not stated) | -10.4 | -3.75 | 12.2% | -26.1 | 5.8 | 6
C=Cc1ccc(OC2OC(CO)C(OC3OC(CO)C(O)C(O)C3O)C(O)C2O)cc1 (configuration not stated) | 14.7 | -18.9 | -1.1% | -58.9 | -0.35 | -2.8
CC(=O)OC1C(=C(Br)Br)C(COC(=O)c2ccccc2)OC1n1cnc2c(NC(=O)c3ccccc3)ncnc21 (configuration not stated) | 8.3 | 8.8 | 10.4% | 0.1 | 16.9 | 25.9
CN(C)c1ccc(-c2cccc[n+]2C)cc1 | -12.8 | 12.2 | 3.05% | 3.25 | 0.1 | 25.7
CN(C(=O)c1ccc(Cl)c(Cl)c1)C(c1ccco1)P(=O)(c1ccccc1)c1ccccc1 (configuration not stated) | 54 | 46.2 | 78.4% (active) | 17.2 | 50.4 | 45.9
O=C(O)CSc1ncccc1[N+](=O)[O-] | 8.85 | -0.65 | -6.05% | 12.9 | -32.6 | 4.35
Cc1cc[n+](CCc2c[nH]c3ccccc23)cc1C | 30.5 | -0.3 | 11.9% | 20.4 | -1.65 | 10.8
Cc1cc(-c2cc(C)on2)no1 | -44.7 | -2.75 | -15.9% | -30.1 | -6.15 | -3.25
NC(CCC(=O)Nc1cccc2ccccc12)C(=O)O (configuration not stated) | 27.6 | 1.65 | 16.5% | 12.4 | 17.2 | -3.15
CC1(O)CCCCCCC1 | 0.85 | -3.6 | 26.6% | 0.7 | 7.9 | 7.8
Cc1cc(Br)cc2c1NC(=O)C(C)C2C (configuration not stated) | -2.95 | 12.7 | -24.6% | -8.95 | -3.35 | 1.1
COC(=O)CC(c1ccc(OC)cc1)c1cc2c(cc1OC)OCO2 (configuration not stated) | 3.45 | 3.75 | 2.75% | 7.5 | 18.3 | 15.5
O=C(NCc1ccccc1)NCN1CCOCC1 | 20.7 | -0.85 | 5.15% | 0.45 | 5.65 | -11.3
CC(C)(c1ccsc1)c1sccc1C(=O)O | -4.7 | 2.95 | 8.55% | -19.4 | -2.95 | 16.2
CCc1ccc[n+](CCc2c[nH]c3ccccc23)c1 | -13 | -0.45 | -10% | 1.35 | 1.35 | -10.5
CC(NC(=O)C(NC(=O)c1ccc[n+](Cc2ccccc2)c1)C(C)C)C(N)=O (configuration not stated) | 0.45 | 8.05 | -2.6% | -6.2 | -1.95 | 23.4
Cc1cc(O)c(C(c2cccnc2)c2c(O)cc(C)[nH]c2=O)c(=O)[nH]1 | 1.95 | -14.8 | -40.1% | 11.8 | -30.2 | 30.1
Cc1ccc(-c2c(C#N)c(-c3ccccc3)c(C#N)c(=O)n2NS(=O)(=O)c2ccc(C)cc2)cc1 | 3.65 | 28.1 | 17.1% | 18.7 | 18.2 | 23.3
